Results: PubChem BioAssay (EPA / NIEHS)
Inconclusive results are not listed. Calls of active or inactive are those of the source. Rule for the calls, unless noted: active = hit-call score of the fitted dose curve at least 0.9, where 1 is the maximum; inconclusive = response in the unintended direction; inactive = score below 0.9.

How the values were obtained:
[1] = BSK_4H_Eotaxin3: BioMAP Diversity Plus: 4H Assay for Eotaxin 3 Biomarker Activity (AID 2283000; active = hit-call score of the fitted dose curve at least 0.9, where 1 is the maximum; inactive = score below 0.9;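 note: CCL26 protein level quantified by ELISA in parallel with SRB cytotoxicity check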); settings: primary human endothelial cells (HUVEC); actives raise or lower the signal
Outline: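 HUVEC, 24 h post-dose, ELISA for Eotaxin-3/CCL26. Gain or loss of signal fitted bidirectionally vs DMSO baseline.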

[2] = biological target: human Peroxisome Proliferator-activated Receptor delta (PPARd), PPARD (gene 5467) (UniProt Q03181); assay: ATG_PPARd_TRANS: Attagene TRANS-FACTORIAL HepG2 Assay for human Peroxisome Proliferator-activated Receptor delta (PPARd) (AID 2283002)
Chain of human Peroxisome Proliferator-activated Receptor delta (PPARd), PPARD (gene 5467) (Q03181 whole entry, looked up, the tested form may be a part): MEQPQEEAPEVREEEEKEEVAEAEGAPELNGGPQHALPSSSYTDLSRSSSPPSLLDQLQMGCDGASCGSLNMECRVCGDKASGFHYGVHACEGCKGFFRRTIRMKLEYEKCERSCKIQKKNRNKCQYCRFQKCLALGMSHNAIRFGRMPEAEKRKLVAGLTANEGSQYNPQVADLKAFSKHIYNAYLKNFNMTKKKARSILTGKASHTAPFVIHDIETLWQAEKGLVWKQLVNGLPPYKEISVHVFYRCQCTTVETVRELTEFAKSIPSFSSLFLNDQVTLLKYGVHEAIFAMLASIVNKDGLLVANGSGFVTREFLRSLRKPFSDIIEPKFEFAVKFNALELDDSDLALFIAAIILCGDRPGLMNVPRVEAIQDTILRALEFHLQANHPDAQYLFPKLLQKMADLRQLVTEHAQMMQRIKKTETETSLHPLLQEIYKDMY
Outline: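 HepG2 cells transiently transfected with GAL4-UAS multiplexed reporter units driven by exogenous chimeric NR-GAL4 proteins; 24 h compound exposure. Reporter mRNA measured by RT-PCR, 6-FAM primer extension, HpaI digestion and capillary electrophoresis; gain of signal fitted relative to DMSO.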

[3] = biological target: Retinoic acid receptor alpha (Homo sapiens) (UniProt P10276); assay: ATG_RARa_TRANS: Attagene TRANS-FACTORIAL HepG2 Assay for human Retinoic Acid Receptor alpha (RARa) (AID 2283005)
Chain of Retinoic acid receptor alpha (Homo sapiens) (P10276 whole entry, looked up, the tested form may be a part): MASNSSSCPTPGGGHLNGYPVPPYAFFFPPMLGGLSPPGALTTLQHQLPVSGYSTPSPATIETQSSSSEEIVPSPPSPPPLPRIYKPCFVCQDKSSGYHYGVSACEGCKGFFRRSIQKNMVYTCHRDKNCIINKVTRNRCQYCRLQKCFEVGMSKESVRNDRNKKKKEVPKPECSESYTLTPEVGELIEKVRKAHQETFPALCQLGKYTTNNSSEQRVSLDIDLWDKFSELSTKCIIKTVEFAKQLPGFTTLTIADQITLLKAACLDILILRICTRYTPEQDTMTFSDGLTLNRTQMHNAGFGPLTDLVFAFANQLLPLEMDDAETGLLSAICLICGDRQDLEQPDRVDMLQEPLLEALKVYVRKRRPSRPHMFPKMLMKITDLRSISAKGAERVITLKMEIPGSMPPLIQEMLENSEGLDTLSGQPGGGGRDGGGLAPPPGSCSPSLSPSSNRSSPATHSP
Outline: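 HepG2 transiently transfected with multiplex GAL4-UAS reporter units including a human RARa–GAL4 chimera; 24 h compound exposure. Reporter mRNA quantified by RT-PCR, 6-FAM labeling and capillary electrophoresis; gain of signal versus DMSO.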

[4] = biological target: Peroxisome proliferator-activated receptor gamma (Homo sapiens) (UniProt P37231); assay: ATG_PPARg_TRANS: Attagene TRANS-FACTORIAL HepG2 Assay for human Peroxisome Proliferator-activated Receptor-gamma (PPARg) (AID 2283007)
Outline: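 Liver-derived HepG2 cells expressing an exogenous NR-Gal4 chimera alongside GAL4-UAS reporter genes; 24 h exposure. Fluorescence of reporter RT-PCR products, separated by capillary electrophoresis, gives mRNA induction relative to DMSO.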

[5] = biological target: human Retinoic Acid Receptor gamma (RARg), RARG (gene 5916) (UniProt P13631); assay: ATG_RARg_TRANS: Attagene TRANS-FACTORIAL HepG2 Assay for human Retinoic Acid Receptor gamma (RARg) (AID 2283009)
Chain of human Retinoic Acid Receptor gamma (RARg), RARG (gene 5916) (P13631 whole entry, looked up, the tested form may be a part): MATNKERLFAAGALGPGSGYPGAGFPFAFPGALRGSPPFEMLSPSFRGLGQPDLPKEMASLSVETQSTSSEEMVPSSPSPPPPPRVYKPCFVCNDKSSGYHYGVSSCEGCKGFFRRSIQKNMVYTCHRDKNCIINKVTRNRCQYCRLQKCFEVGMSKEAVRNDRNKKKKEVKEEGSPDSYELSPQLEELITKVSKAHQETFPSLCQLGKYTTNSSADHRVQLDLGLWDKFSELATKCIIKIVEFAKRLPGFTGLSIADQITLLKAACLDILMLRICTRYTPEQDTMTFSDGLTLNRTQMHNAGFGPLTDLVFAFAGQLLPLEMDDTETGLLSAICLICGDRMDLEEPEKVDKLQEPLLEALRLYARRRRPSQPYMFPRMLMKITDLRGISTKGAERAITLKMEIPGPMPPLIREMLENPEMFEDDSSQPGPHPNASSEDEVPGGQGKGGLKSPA
Outline: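 TRANS format measured activity of exogenous NR-GAL4 fusion (RARg) in transfected HepG2 liver cells after 24 h dosing. Induced reporter RNA was detected by RT-PCR/capillary electrophoresis fluorescence, analysed in the positive direction against DMSO.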

[6] = biological target: Retinoic acid receptor RXR-alpha (Homo sapiens) (UniProt P19793); assay: ATG_RXRa_TRANS: Attagene TRANS-FACTORIAL HepG2 Assay for human Retinoid X Receptor alpha (RXRa) (AID 2283012)
Outline: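 Measures exogenous chimeric NR-GAL4 activity in transfected HepG2 liver cells after 24 h of dosing. Induced reporter mRNA was detected by RT-PCR with capillary electrophoresis, and gain of signal was analysed against DMSO.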

[7] = biological target: human Retinoid X Receptor beta (RXRb), RXRB (gene 6257) (UniProt P28702); assay: ATG_RXRb_TRANS: Attagene TRANS-FACTORIAL HepG2 Assay for human Retinoid X Receptor beta (RXRb) (AID 2283013)
Chain of human Retinoid X Receptor beta (RXRb), RXRB (gene 6257) (P28702 whole entry, looked up, the tested form may be a part): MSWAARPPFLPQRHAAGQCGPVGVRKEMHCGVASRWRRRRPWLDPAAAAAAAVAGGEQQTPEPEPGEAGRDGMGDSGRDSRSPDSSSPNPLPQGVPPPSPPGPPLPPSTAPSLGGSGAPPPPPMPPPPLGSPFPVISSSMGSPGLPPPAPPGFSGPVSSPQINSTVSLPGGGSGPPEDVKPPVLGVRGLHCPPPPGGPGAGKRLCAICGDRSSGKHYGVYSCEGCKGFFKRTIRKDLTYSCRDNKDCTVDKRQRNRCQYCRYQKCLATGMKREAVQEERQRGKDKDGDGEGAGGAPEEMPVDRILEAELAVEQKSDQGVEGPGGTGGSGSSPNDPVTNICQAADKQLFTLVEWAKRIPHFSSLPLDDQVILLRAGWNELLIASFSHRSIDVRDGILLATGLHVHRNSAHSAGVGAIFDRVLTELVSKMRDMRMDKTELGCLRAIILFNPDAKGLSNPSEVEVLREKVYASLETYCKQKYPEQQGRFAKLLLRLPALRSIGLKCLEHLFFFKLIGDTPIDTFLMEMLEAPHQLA
Outline: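 Chimeric receptor-Gal4 activity was assessed in transiently transfected human HepG2 cells after 24 h exposure. Transcripts from GAL4-UAS reporters were quantified by fluorescent RT-PCR and capillary electrophoresis, with DMSO as negative control and baseline.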

[8] = read-out: E-selectin (Homo sapiens) (UniProt P16581); assay: BSK_3C_Eselectin: BioMAP Diversity Plus: 3C Assay for Eselectin Biomarker Activity (AID 2283015; active = hit-call score of the fitted dose curve at least 0.9, where 1 is the maximum; inactive = score below 0.9;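 note: cell surface E-selectin protein quantified by ELISA 24 h after dosing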); settings: primary human endothelial cells (HUVEC); actives raise or lower the signal
Outline: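 Primary human umbilical vein endothelial cells (3C system) were dosed with chemical and cell-surface E-selectin measured by ELISA 24 h later. Bidirectional curve fitting used DMSO as negative control and baseline.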

[9] = read-out: Interleukin-1 alpha (IL1a), IL1A (gene 3552); assay: BSK_BE3C_IL1a: BioMAP Diversity Plus: BE3C Assay for Interleukin-1 alpha (IL1a) Biomarker Activity (AID 2283016; active = hit-call score of the fitted dose curve at least 0.9, where 1 is the maximum; inactive = score below 0.9); settings: primary human bronchial epithelial cells; actives raise or lower the signal
Outline: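 Signal from IL-1a ELISA, taken 24 h after chemical dosing of human bronchial epithelial cells, is compared with DMSO as baseline using bidirectional curve fitting.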

[10] = read-out: Monocyte Chemoattractant Protein-1 (MCP1), CCL2 (gene 6347); assay: BSK_3C_MCP1: BioMAP Diversity Plus: 3C Assay for Monocyte Chemoattractant Protein-1 (MCP1) Biomarker Activity (AID 2283017; active = hit-call score of the fitted dose curve at least 0.9, where 1 is the maximum; inactive = score below 0.9); settings: primary human endothelial cells (HUVEC); actives raise or lower the signal
Outline: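 Primary human umbilical vein endothelial cells (3C system) were exposed to test chemical for 24 h, after which MCP-1 was quantified by ELISA. Activity was fitted bidirectionally against DMSO as negative control and baseline.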

[11] = read-out: Human Leukocyte Antigen - DR isotype (HLADR), HLA-DRA (gene 3122); assay: BSK_3C_HLADR: BioMAP Diversity Plus: 3C Assay for Human Leukocyte Antigen - DR isotype (HLADR) Biomarker Activity (AID 2283019; active = hit-call score of the fitted dose curve at least 0.9, where 1 is the maximum; inactive = score below 0.9;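 note: ELISA of cell-surface HLA-DR on HUVEC 24 h after dosing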); settings: primary human endothelial cells (HUVEC); actives raise or lower the signal
Outline: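 Primary human umbilical vein endothelial cells (3C system) were dosed with compound and cell-surface HLA-DR was quantified by ELISA at 24 h. Activity was fitted bidirectionally against DMSO as negative control and baseline.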

[12] = biological target: human RAR-related Orphan Receptor beta (RORb), RORB (gene 6096) (UniProt Q92753); assay: ATG_RORb_TRANS: Attagene TRANS-FACTORIAL HepG2 Assay for human RAR-related Orphan Receptor beta (RORb) (AID 2283010)
Chain of human RAR-related Orphan Receptor beta (RORb), RORB (gene 6096) (Q92753 whole entry, looked up, the tested form may be a part): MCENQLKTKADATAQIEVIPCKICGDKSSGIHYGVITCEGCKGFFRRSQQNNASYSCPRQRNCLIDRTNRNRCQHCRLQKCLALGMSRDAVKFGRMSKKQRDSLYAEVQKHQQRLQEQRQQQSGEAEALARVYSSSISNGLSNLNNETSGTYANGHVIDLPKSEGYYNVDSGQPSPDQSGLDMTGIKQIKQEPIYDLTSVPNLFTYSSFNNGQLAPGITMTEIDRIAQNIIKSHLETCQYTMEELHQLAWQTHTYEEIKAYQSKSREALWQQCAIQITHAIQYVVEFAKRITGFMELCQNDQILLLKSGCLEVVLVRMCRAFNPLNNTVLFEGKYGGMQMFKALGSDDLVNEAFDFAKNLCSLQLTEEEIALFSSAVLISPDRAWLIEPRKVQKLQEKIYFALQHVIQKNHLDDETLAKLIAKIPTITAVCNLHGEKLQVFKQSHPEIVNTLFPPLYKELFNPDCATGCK
Outline: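 Transfect HepG2 with multiple GAL4-UAS reporter transcription units; dose chemicals for 24 h; isolate RNA, reverse-transcribe and PCR-amplify reporter sequences; label, digest and resolve fragments by capillary electrophoresis; fit increases relative to DMSO.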

[13] = biological target: human RAR-related Orphan Receptor gamma (RORg), RORC (gene 6097) (UniProt P51449); assay: ATG_RORg_TRANS: Attagene TRANS-FACTORIAL HepG2 Assay for human RAR-related Orphan Receptor gamma (RORg) (AID 2283011)
Outline: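 Readout: reporter transcript induction (RT-PCR, fluorescent primer extension, capillary electrophoresis) after 24 h compound exposure of transiently transfected HepG2 cells carrying a RORg-Gal4 chimera and GAL4-UAS reporters; DMSO served as baseline, with increasing signal fitted.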

[14] = BSK_3C_Proliferation: Cell Proliferation Assessment in the BioMAP Diversity Plus: 3C Assay (AID 2283006; active = hit-call score of the fitted dose curve at least 0.9, where 1 is the maximum; inactive = score below 0.9); settings: primary human endothelial cells (HUVEC)
Outline: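 Cells (human umbilical vein endothelial, sub-confluent) receive test chemical; after 48 h they are fixed in 10% trichloroacetic acid, stained with 0.1% SRB and read at 560 nm. Activity is referenced to DMSO, fitting increases and decreases.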

[15] = biological target: Nuclear receptor subfamily 1 group I member 2 (Homo sapiens) (UniProt O75469); assay: ATG_PXR_TRANS: Attagene TRANS-FACTORIAL HepG2 Assay for human Pregnane X Receptor (PXR) (AID 2283008)
Chain of Nuclear receptor subfamily 1 group I member 2 (Homo sapiens) (O75469 whole entry, looked up, the tested form may be a part): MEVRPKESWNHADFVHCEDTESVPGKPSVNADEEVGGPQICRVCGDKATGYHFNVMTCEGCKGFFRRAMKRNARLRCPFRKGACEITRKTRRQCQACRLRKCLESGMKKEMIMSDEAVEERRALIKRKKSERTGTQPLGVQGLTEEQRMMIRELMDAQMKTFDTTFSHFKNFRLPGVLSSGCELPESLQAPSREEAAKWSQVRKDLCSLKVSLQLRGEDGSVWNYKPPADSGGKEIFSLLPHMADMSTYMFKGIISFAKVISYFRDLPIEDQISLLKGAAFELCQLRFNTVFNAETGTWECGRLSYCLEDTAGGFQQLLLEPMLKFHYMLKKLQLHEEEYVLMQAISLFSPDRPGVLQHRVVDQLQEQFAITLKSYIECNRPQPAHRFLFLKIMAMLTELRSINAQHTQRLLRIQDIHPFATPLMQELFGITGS
Outline: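 Transient HepG2 transfectants carrying multiplexed reporter transcription units; PXR activity read through a Gal4 chimera. 24 h exposure. RT-PCR/CE fluorescence; upward curve fit referenced to DMSO.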

[16] = read-out: Monocyte Chemoattractant Protein-1 (MCP1), CCL2 (gene 6347); assay: BSK_4H_MCP1: BioMAP Diversity Plus: 4H Assay for Monocyte Chemoattractant Protein-1 (MCP1) Biomarker Activity (AID 2283018; active = hit-call score of the fitted dose curve at least 0.9, where 1 is the maximum; inactive = score below 0.9); settings: primary human endothelial cells (HUVEC); actives raise or lower the signal
Outline: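 Endothelial cells from umbilical vein were treated with test chemical, then after 24 h MCP-1 levels were quantified by ELISA; endpoint values came from bidirectional fitting with DMSO as baseline of activity.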

[17] = biological target: human Peroxisome Proliferator-activated Receptor alpha (PPARa), PPARA (gene 5465) (UniProt Q07869); assay: ATG_PPARa_TRANS: Attagene TRANS-FACTORIAL HepG2 Assay for human Peroxisome Proliferator-activated Receptor alpha (PPARa) (AID 2283001);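 for AC50: potency for gain of reporter signal over DMSO so agonist or activator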
Chain of human Peroxisome Proliferator-activated Receptor alpha (PPARa), PPARA (gene 5465) (Q07869 whole entry, looked up): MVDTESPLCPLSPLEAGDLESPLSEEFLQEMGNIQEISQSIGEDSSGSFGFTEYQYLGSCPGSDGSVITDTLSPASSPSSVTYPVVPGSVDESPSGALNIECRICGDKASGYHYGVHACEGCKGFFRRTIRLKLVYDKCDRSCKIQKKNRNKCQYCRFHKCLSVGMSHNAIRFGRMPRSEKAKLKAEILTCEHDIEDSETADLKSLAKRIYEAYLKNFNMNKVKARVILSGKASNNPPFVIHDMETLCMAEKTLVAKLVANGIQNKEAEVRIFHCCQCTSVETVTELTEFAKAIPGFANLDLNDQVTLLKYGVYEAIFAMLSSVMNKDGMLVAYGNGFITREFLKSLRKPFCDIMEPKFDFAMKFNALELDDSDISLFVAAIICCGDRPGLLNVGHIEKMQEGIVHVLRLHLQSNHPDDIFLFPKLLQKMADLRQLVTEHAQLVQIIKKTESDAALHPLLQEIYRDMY
Outline: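 HepG2, transient MRTU transfection, 24 h treatment. RT-PCR → FAM labelling → capillary electrophoresis. Fit vs DMSO, positive direction.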

[18] = biological target: human Retinoic Acid Receptor beta (RARb), RARB (gene 5915) (UniProt P10826); assay: ATG_RARb_TRANS: Attagene TRANS-FACTORIAL HepG2 Assay for human Retinoic Acid Receptor beta (AID 2283004)
Chain of human Retinoic Acid Receptor beta (RARb), RARB (gene 5915) (P10826 whole entry, looked up, the tested form may be a part): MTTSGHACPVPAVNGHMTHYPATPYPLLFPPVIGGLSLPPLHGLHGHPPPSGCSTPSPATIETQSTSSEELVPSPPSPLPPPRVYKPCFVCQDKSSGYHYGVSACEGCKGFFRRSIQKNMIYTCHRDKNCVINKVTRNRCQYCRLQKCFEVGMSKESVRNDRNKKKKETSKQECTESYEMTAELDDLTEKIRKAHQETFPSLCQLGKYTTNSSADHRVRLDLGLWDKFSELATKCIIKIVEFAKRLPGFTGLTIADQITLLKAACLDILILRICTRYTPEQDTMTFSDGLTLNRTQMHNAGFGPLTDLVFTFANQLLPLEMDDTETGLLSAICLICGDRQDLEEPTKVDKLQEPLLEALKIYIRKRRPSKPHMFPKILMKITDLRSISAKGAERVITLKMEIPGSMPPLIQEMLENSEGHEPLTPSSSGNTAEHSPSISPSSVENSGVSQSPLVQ
Outline: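 HepG2 cells transiently transfected with multiplexed GAL4-UAS reporter units expressing chimeric NR–Gal4 fusions; 24 h compound exposure. Reporter mRNA quantified by RT-PCR, 6-FAM labelling, HpaI digestion and capillary electrophoresis; gain-of-signal fitted against DMSO baseline.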

[19] = biological target: human Thyroid Receptor alpha (THRa1), THRA (gene 7067) (UniProt P10827); assay: ATG_THRa1_TRANS: Attagene TRANS-FACTORIAL HepG2 Assay for human Thyroid Receptor alpha (THRa1) (AID 2283014)
Chain of human Thyroid Receptor alpha (THRa1), THRA (gene 7067) (P10827 whole entry, looked up, the tested form may be a part): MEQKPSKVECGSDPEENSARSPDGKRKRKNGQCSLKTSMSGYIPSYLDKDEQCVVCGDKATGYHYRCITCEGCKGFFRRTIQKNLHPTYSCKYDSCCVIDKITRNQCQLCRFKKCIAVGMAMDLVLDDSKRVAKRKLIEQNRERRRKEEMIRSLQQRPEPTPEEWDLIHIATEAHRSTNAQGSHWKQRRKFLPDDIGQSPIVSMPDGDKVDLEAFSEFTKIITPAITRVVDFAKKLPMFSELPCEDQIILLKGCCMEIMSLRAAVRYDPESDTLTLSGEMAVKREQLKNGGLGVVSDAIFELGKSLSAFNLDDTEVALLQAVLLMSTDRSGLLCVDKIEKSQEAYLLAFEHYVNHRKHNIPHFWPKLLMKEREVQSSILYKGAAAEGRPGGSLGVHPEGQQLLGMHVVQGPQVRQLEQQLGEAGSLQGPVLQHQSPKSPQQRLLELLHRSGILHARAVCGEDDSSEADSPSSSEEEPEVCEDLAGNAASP
Outline: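 HepG2 cells transiently transfected with multiplexed GAL4-UAS reporter units for exogenous chimeric THRa1-Gal4; reporter mRNA measured 24 h after dosing by RT-PCR, 6-FAM labelling, HpaI digestion and capillary electrophoresis. Gain-of-signal fitted versus DMSO baseline.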

[20] = read-out: Intercellular Adhesion Molecule 1 (ICAM1), ICAM1 (gene 3383); assay: BSK_3C_ICAM1: BioMAP Diversity Plus: 3C Assay for Intercellular Adhesion Molecule 1 (ICAM1) Biomarker Activity (AID 2283003; active = hit-call score of the fitted dose curve at least 0.9, where 1 is the maximum; inactive = score below 0.9); settings: primary human endothelial cells (HUVEC); actives raise or lower the signal
Outline: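 Chemicals are dosed onto primary human umbilical vein endothelium (3C system). After 24 h, ICAM-1 is measured by ELISA, and responses are fitted bidirectionally relative to DMSO.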

Measured: AC50

Chain of E-selectin (Homo sapiens) (P16581 whole entry, looked up): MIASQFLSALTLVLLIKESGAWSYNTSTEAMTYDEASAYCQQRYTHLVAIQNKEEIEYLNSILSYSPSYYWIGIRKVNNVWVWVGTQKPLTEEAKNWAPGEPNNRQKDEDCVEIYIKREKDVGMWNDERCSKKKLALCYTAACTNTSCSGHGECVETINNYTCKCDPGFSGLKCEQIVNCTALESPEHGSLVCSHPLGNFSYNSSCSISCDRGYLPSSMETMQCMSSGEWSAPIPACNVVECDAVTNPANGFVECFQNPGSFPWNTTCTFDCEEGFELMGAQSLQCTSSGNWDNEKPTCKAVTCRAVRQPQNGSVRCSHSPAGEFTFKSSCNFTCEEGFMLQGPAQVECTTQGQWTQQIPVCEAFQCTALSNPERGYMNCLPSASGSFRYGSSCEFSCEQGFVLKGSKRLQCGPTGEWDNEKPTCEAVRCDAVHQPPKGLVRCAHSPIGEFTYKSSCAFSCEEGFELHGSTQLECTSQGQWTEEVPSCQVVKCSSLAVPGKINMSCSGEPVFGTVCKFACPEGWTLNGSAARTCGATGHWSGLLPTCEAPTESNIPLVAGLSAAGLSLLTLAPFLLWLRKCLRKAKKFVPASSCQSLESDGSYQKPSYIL

CCNc1nc(NC(C)(C)C)nc(OC)n1
inactive: [1] | [2] | [3] | [4] | [5] | [6] | [7] | [8] | [9] | [10] | [11]

O=C(O)C(F)(F)C(F)(F)C(F)(F)C(F)(F)C(=O)O
inactive: [1] | [4] | [5] | [12] | [13] | [6] | [8] | [9] | [10] | [11]

O=C1CCCCCCCCCCCN1
inactive: [1] | [2] | [14] | [5] | [8] | [9] | [10] | [16] | [11]
active: [15] 5.31 µM | [7] 33.8 µM

CC1(C)C(=O)N(CO)C(=O)N1CO
inactive: [17] | [2] | [18] | [3] | [15] | [5] | [12] | [13] | [6] | [19]

COC(=O)C=Cc1ccccc1
inactive: [17] | [2] | [3] | [4] | [15] | [5] | [13] | [7] | [19]

CCOC(=O)C1=NOC(c2ccccc2)(c2ccccc2)C1
inactive: [1] | [15] | [12] | [13] | [6] | [8] | [10] | [16] | [11]
active: [4] 100 µM | [9] 0.129 µM

CCc1cccc(C)c1N(C(=O)CS(=O)(=O)O)C(C)COC (stereo not given)
active: [15] 27.6 µM
not listed: [6] | [13] | [14] | [16] | [17] | [18]
inactive: all other assays above

CCOB(OCC)OCC
inactive: [17] | [2] | [18] | [3] | [4] | [7] | [19]

COC(=O)c1ccc(C(=O)OC)c(C(=O)OC)c1
active: [17] 12.6 µM | [4] 34.5 µM
inactive: [2] | [3] | [15] | [12] | [7]

CCC(C)C(=O)OC (stereo not given)
inactive: [17] | [2] | [18] | [3] | [4] | [15] | [12] | [6] | [7]

CCCCCCCO
inactive: [1] | [17] | [4] | [15] | [5] | [6] | [8] | [9] | [10] | [11]
active: [7] 114 µM
